Structures are written as SMILES. Several values for one entry are separate records, joined by “and”; a condition that tells them apart may be missing. Equal values may be shown once. Inconclusive results are not listed. Unmarked numbers belong to inactive results. Activity calls are given as the source filed them. Unless noted, the call rests on the fitted dose curve; in most records, active means well fitted curve in the direction sought with a large enough effect; inconclusive means small, poorly fitted or top-dose-only effect, or another doubt; inactive means no such curve, though single readings can be large; an effect the other way counts as inactive or inconclusive.

A short description of assay [1]: Confirmatory qHTS for small molecule stabilizers of the endoplasmic reticulum resident proteome: Secreted ER Calcium Modulated Protein (SERCaMP) assay (AID 1508628). Further: nearly all actives have a fitted effect of over 40% in size. Further: potency means the concentration at half of the fitted maximal effect. The gist of the method:
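We seeded SH-SY5Y-GLuc-SERCaMP cells, added compounds (three concentrations in the primary run, eleven up to 76.6 uM in confirmation), incubated 16 h, depleted ER calcium with thapsigargin, and read luciferase 4 h later.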
For orientation: qHTS replaces the single test concentration by a dilution series.

Assay [2] in a line: A High-Content qHTS Against Drug Library for the Identification of Small Molecules that Inhibit DYT1 Early Onset Primary Dystonia-Associated Cell Pathology (AID 1645839; calls by dose curve; further: potency means the concentration at half of the fitted maximal effect). The method, boiled down:
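Flp-In T-REx 293 cells with tetracycline-inducible EGFP-delE hTOR1A (WT EGFP-hTOR1A as reference), 800 cells/well; compound added with tetracycline, 48 h at 37 C. Fixed, permeabilized cells imaged; %pathology (punctate TorsinA) primary, cell count counterscreen.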

Assay [3] addresses Cytochrome P450 2C9 (Homo sapiens) (UniProt P11712). Put plainly: Cytochrome P450 family 2 subfamily C member 9 (CYP2C9) small molecule antagonists: luciferase biochemical (cell-free) qHTS assay (AID 1645842; active means well fitted curve in the direction sought with a large enough effect in the repeat runs; an effect the other way counts as inactive or inconclusive; further: nearly all actives have a fitted effect of over 55% in size; further: potency means the concentration at half of the fitted maximal effect). The gist of the method: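 Luminescence, after 20 min with luciferin detection reagent, reflected CYP2C9 turnover during a 1 h NADPH-driven reaction at 37C. Enzyme-substrate mix contained 0.4% bovine serum albumin and was preincubated with compound 10 min at room temperature.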

Assay [4] can be described thus: Primary qHTS for inhibitors of nuclear receptor binding SET domain protein 2 (NSD2) in an isogenic RCH-ACV NSD2 p.E1099K mutant (9B) (AID 1645876). Further: nearly all actives have a fitted effect of over 70% in size. Further: potency means the concentration at half of the fitted maximal effect.
A short description of assay [5]: Primary qHTS for inhibitors of nuclear receptor binding SET domain protein 2 (NSD2) in an RCH-ACV wild type WT cells (2C) (AID 1645877). Further: nearly all actives have a fitted effect of over 70% in size. Further: potency means the concentration at half of the fitted maximal effect.
Assay [6] can be described thus: Cell Viability qHTS for small molecule stabilizers of the endoplasmic reticulum resident proteome (AID 1508629).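 Further: compound exposure about 46 h in total before the viability read.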 Further: potency means the concentration at half of the fitted maximal effect.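 On max response: human SH-SY5Y neuroblastoma cells carrying the GLuc-SERCaMP reporter; on the % scale 0 is the no-effect control and ±100 the full control effect.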 To be noted: cell viability counter-screen, 100 nM thapsigargin for final 4 h.
The target of assay [7] is Cytochrome P450 2D6 (Homo sapiens) (UniProt P10635). Put plainly: Cytochrome P450 family 2 subfamily D member 6 (CYP2D6) small molecule antagonists: luciferase biochemical (cell-free) qHTS assay (AID 1645840; active means well fitted curve in the direction sought with a large enough effect in the repeat runs; an effect the other way counts as inactive or inconclusive; further: nearly all actives have a fitted effect of over 55% in size; further: potency means the concentration at half of the fitted maximal effect). The method, boiled down: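 P450-Glo luminescent screen: recombinant CYP2D6 enzyme–proluciferin substrate mix preincubated with compound 10 min at room temperature, then NADPH regeneration added for 1 h at room temperature. Detection reagent added for 20 min; luciferin light read as relative luminescence units.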

The target of assay [8] is Rap guanine nucleotide exchange factor 3 (Homo sapiens) (UniProt O95398). Put plainly: Confirmatory qHTS for antagonist of cAMP-regulated guanine nucleotide exchange factor 3 (EPAC1) (AID 1645880). Further: nearly all actives have a fitted effect of over 55% in size. Further: potency means the concentration at half of the fitted maximal effect. The method, boiled down: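 Nucleotide exchange uses 100 nM EPAC1, 250 nM RAP1B-BODIPY-GDP and 50 uM GDP, with compounds in a concentration-titration series. After 5 min at room temperature, fluorescence (480 nm ex/540 nm em) is read every 5 min for 30 min. Data are normalized to control ATA and DMSO.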

Assay [9] shares this target. Put plainly: Confirmatory qHTS for agonist of cAMP-regulated guanine nucleotide exchange factor 3 (EPAC1) (AID 1645881).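 Further: EPAC1 catalysed release of BODIPY-GDP from Rap1B seen as fluorescence loss; 100% = effect of cAMP agonist control; nearly all actives have a fitted effect of over 75% in size.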
Assay [10] concerns the target Rap guanine nucleotide exchange factor 4 (Homo sapiens) (UniProt Q8WZA2). Nature of the assay: Confirmatory qHTS for agonist of cAMP-regulated guanine nucleotide exchange factor 4 (EPAC2) (AID 1645884).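 Further: nucleotide exchange releases bodipy-GDP from Rap1 and this lowers its fluorescence; on the % scale 0 is the no-effect control and ±100 the full control effect; nearly all actives have a fitted effect of over 65% in size.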
The target is the same in assay [11]. Put plainly: Confirmatory qHTS for antagonist of cAMP-regulated guanine nucleotide exchange factor 4 (EPAC2) (AID 1645885). Further: potency means the concentration at half of the fitted maximal effect; nearly all actives have a fitted effect of over 25% in size.
Assay [12] is described as follows: Primary qHTS for small molecule stabilizers of the endoplasmic reticulum resident proteome: Secreted ER Calcium Modulated Protein (SERCaMP) assay (AID 1508630). Further: on the % scale 0 is the no-effect control and ±100 the full control effect. The method, boiled down:
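GLuc-SERCaMP-expressing SH-SY5Y cells, pretreated 16 h with compound, are challenged with thapsigargin to empty ER calcium stores; after 4 h, coelenterazine is added directly to the medium and luminescence is imaged.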

A further assay deals with Papain (Carica papaya) (UniProt P00784). Nature of the assay: Primary qHTS assay for inhibitors of the protease papain (AID 1645873).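 Further: papain turnover of Z-FR-AMC read as the AMC fluorescence gain over 10 min; series mostly up to about 50 µM; on the % scale 0 is the no-effect control and ±100 the full control effect.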
A short description of assay [13]: NCATS anti-infectives library activity on HEK293 viability as a counter-qHTS vs the C. elegans viability qHTS (AID 1745854).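 Further: HEK293 cells exposed to compounds for 24 hr before the viability read; on the % scale 0 is the no-effect control and ±100 the full control effect.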 The gist of the method:
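Cytotoxicity in human HEK293 cells is measured by ATP-dependent CellTiter-Glo luminescence following a 24 hr incubation with titrated library compounds at 37C. Top final concentration is 41.7 uM.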

Assay [14] has as its target Cytochrome P450 3A4 (Homo sapiens) (UniProt P08684). Put plainly: Cytochrome P450 family 3 subfamily A member 4 (CYP3A4) small molecule antagonists: luciferase qHTS assay (AID 1645841; active means well fitted curve in the direction sought with a large enough effect in the repeat runs; an effect the other way counts as inactive or inconclusive; further: nearly all actives have a fitted effect of over 45% in size; further: potency means the concentration at half of the fitted maximal effect). The method, boiled down:
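P450-Glo CYP3A4 enzyme with proluciferin substrate preincubated 10 min with compound at room temperature, then NADPH regeneration 1 h. Luciferin detection reagent added for 20 min; luminescence recorded. Ketoconazole positive control.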

Cytochrome P450 2C9 (Homo sapiens), sequence (P11712 whole entry, looked up): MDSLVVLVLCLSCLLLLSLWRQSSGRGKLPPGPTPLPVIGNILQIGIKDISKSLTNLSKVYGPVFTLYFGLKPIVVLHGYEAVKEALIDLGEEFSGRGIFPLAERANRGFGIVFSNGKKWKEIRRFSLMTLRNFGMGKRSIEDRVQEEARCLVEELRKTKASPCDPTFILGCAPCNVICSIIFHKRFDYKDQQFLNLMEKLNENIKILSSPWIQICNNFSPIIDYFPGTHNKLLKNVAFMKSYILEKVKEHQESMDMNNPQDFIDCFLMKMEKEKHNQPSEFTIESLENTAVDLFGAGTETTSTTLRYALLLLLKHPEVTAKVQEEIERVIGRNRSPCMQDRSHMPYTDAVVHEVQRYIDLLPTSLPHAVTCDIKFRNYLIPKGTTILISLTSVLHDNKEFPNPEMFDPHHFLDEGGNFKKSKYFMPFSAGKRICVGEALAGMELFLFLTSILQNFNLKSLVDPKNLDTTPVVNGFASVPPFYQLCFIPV
Rap guanine nucleotide exchange factor 3 (Homo sapiens), sequence (O95398 whole entry, looked up): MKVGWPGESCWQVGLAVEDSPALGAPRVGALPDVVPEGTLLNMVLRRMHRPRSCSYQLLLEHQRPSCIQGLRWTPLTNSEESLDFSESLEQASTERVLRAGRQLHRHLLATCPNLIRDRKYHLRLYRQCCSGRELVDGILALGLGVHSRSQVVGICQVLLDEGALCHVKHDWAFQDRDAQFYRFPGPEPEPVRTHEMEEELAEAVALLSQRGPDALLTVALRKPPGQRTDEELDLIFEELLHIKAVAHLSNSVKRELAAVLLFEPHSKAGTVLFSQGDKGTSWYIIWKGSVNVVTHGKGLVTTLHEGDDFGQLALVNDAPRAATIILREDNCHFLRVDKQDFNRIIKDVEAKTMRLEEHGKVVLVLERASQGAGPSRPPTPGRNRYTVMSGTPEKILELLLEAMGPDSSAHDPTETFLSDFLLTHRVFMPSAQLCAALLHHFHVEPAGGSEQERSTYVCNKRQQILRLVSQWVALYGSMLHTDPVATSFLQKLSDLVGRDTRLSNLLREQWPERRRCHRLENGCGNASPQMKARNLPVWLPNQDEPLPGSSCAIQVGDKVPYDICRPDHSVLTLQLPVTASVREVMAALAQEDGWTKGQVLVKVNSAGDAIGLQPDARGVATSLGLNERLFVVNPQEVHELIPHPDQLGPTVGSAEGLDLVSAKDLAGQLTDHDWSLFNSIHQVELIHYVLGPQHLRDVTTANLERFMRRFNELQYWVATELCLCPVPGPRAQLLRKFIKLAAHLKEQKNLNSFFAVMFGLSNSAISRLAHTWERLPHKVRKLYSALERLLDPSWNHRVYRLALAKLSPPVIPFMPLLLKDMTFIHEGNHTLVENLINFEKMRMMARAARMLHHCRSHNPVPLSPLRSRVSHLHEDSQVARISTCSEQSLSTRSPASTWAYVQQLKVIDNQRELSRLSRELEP
Cytochrome P450 2D6 (Homo sapiens), sequence (P10635 whole entry, looked up): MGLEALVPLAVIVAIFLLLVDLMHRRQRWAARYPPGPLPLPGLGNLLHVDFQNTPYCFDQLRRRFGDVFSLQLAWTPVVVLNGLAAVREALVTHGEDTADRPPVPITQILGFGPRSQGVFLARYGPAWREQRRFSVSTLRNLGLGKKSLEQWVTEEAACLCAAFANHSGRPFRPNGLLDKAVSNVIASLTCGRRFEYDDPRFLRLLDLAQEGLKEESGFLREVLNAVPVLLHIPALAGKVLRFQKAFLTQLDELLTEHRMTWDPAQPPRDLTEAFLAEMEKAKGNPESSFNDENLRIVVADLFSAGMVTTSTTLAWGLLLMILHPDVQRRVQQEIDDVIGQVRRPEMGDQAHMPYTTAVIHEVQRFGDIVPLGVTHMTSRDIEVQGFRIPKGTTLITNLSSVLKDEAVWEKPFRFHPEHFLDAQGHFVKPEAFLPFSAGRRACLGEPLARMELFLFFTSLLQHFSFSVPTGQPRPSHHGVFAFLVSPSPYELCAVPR
Rap guanine nucleotide exchange factor 4 (Homo sapiens), sequence (Q8WZA2 whole entry, looked up): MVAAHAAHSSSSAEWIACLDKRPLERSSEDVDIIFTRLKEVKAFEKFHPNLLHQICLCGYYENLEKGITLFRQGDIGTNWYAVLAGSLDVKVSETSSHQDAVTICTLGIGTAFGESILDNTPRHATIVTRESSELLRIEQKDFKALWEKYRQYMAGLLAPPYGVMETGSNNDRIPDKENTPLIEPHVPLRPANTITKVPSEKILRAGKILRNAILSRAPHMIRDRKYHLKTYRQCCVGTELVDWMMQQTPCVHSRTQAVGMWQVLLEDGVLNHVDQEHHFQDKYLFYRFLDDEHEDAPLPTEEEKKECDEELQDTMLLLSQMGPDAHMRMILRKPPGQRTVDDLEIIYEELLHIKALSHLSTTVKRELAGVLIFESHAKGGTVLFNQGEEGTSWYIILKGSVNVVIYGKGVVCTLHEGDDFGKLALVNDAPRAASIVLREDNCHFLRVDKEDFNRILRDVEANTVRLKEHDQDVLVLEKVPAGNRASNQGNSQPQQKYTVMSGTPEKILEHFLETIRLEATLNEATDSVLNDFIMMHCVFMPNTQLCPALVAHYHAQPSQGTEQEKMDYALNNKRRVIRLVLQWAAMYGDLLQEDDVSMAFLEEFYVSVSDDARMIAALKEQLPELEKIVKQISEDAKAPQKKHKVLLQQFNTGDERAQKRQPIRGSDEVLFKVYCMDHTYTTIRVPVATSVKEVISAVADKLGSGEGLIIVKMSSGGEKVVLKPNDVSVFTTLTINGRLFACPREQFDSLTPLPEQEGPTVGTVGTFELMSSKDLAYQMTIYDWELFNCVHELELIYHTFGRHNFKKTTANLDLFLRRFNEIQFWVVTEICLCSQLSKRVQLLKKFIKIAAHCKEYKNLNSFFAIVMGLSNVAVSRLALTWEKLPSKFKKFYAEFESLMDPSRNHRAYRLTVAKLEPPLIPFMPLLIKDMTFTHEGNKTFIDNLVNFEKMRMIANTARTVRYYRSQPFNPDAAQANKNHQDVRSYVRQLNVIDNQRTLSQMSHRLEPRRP
Papain (Carica papaya), sequence (P00784 whole entry, looked up): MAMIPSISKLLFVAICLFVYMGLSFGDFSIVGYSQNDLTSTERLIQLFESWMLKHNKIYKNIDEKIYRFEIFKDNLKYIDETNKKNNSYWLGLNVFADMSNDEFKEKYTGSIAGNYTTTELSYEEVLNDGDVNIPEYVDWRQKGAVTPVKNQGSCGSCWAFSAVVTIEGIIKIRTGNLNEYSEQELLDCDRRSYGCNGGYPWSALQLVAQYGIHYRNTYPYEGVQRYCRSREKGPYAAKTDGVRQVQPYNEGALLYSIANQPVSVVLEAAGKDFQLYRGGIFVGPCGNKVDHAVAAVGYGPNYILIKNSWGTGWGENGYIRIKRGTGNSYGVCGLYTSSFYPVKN
Cytochrome P450 3A4 (Homo sapiens), sequence (P08684 whole entry, looked up): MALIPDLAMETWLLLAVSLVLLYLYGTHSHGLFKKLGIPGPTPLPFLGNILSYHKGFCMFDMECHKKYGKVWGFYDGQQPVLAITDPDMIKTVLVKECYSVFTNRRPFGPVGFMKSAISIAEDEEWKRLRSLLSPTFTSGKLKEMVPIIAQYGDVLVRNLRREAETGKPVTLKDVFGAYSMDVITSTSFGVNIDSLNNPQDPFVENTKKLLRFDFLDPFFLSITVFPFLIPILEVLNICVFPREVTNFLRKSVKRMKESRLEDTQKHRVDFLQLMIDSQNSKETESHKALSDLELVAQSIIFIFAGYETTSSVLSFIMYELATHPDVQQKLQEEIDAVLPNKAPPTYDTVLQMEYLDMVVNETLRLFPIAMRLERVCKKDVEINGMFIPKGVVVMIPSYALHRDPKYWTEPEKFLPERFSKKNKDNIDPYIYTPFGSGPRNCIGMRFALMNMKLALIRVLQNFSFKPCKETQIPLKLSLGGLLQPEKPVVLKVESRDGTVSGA

Take `CCOc1ncc(F)c(=O)[nH]1`: the Potency result in assay [1], in [2], in [3], in assay [4] and in [5] was “inactive” in each case.

As to `C=CCNc1nc(NCC=C)nc(N2CCN(C(c3ccc(F)cc3)c3ccc(F)cc3)CC2)n1`, the max response in assay [6] was 26.9%. Further, the Potency result in [2], in assay [7] and in assay [3] was “inactive” throughout.

As for `CCCC(=O)Nc1ccc(O)c(C(C)=O)c1`, the Potency result in assay [1], in assay [2], in assay [7], in assay [3], in assay [4] and in [5] was “inactive” throughout. The max response in [6] was 11.5%.

For the compound `CC(C)(c1ccc(O)cc1)c1ccc(O)cc1`, the Potency was 89.1 µM (active) and 44.7 µM (active) and 50.1 µM (active) in assay [1]; 31.6 µM (active) in assay [2]; 43.9 µM (active) in assay [7]; 27.2 µM (active) in [3]; 80.4 µM (active) in [11]. In addition, the Potency result in [8], in [9] and in assay [10] was “inactive” each time.

As to `Cc1oc(-c2ccccc2)nc1CCC(=O)c1ccc(CC2SC(=O)NC2=O)cc1` (stereo not given), the Potency result in [12] is “inactive”.

As to `N[C@@H](Cc1cc(I)c(O)c(I)c1)C(=O)O`, the Potency result in assay [1], in assay [12], in assay [2], in assay [4] and in assay [5] was “inactive” each time. In addition, the max response in assay [6] is 10.7%. Further, in [3], the Potency was 15.5 µM (active).

Regarding `O=C(NO)c1ccccc1`, the Potency result in assay [1], in assay [2], in [7] and in assay [3] was “inactive” in each case. For the same compound, in assay [6], the max response was 2.69%. Besides, the Potency is 36.6 µM (active) in assay [4] and 25.9 µM (active) in assay [5].

For the compound `Fc1ccc(C(c2ccc(F)cc2)N2CCNCC2)cc1`, the Potency entry in [1], in assay [2], in assay [4] and in assay [5] was “inactive” throughout. Also, the Potency in [7] was 7.76 µM (active).

For the compound `CC(C)OC(=O)c1cc2c(OCC(O)CNC(C)(C)C)cccc2[nH]1` (stereo not given), in [6], the max response is -12.8%. Also, the Potency result in [2] and in assay [3] was “inactive” throughout. Moreover, the Potency in [7] is 11 µM (active).

As for `CN1CCC(=C2c3ccccc3CCc3cccnc32)CC1`, in assay [6], the max response was 12.6%. In addition, the Potency result in [4] was “inactive”.

`O=C1NC(c2cccc([N+](=O)[O-])c2)=CCN1c1ccccc1O`: in [1], the Potency is 3.16 µM (active). The max response in assay [6] is 23.5% and 15.8%. Besides, the Potency entry in [12], in assay [4] and in assay [5] was “inactive” in each case. In addition, the call with Papain (Carica papaya) was inactive.

`COc1cccc2c1[C@@H]1CN(CCCCn3c(=O)[nH]c4c(sc5ncc(-c6ccccc6)nc54)c3=O)C[C@@H]1CO2`: the Potency entry in [1] is “inactive”. In addition, the result in the assay with Papain (Carica papaya) was inactive.

As to `CC(C(O)c1ccccc1)N(C)CCOC(c1ccccc1)c1ccccc1` (stereo not given), the Potency was 31.6 µM (active) in [1]; 0.0309 µM (active) in assay [7]; 13.8 µM (active) in assay [3]; 16.3 µM (active) in assay [4]; 16.3 µM (active) in [5]. Besides, the max response in assay [6] is -4.6%.

Take `Clc1ccc2c(c1)N=C(N1CCNCC1)c1ccccc1N2`: in assay [1], the Potency is 14.1 µM (active) and 10 µM (active). Further, in the assay with Papain (Carica papaya), the compound was called inactive. The Potency result in [13] is “inactive”.

In the case of `CN1CCC(Nc2ncc3ncnc(Nc4ccc(F)c(Cl)c4)c3n2)CC1`, the Potency entry in [1] and in assay [3] was “inactive” throughout. Moreover, the Potency in assay [7] is 15.5 µM (active); in [4], 15 µM (active); in assay [5], 11.9 µM (active).

Consider `Cc1nc2n(c(=O)c1CCN1CCC(C(=O)c3ccc(F)cc3)CC1)CCS2`, for which the Potency result in assay [1], in assay [2] and in assay [3] was “inactive” each time. In assay [6], the max response was -14.5%. Further, the Potency in [7] was 0.275 µM (active).

Turning to `Cc1cc2nc3ccc(=[N+](C)C)cc-3sc2cc1N`, the Potency in assay [6] is 7.94 µM (active); in assay [7], 0.431 µM (active); in assay [4] it was 1.33 µM (active); in assay [5], 1.06 µM (active).

With `COC(=O)[C@H]1[C@H]2C[C@@H]3c4[nH]c5cc(OC)ccc5c4CCN3C[C@H]2C[C@@H](OC(=O)/C=C/c2ccc(O)c(OC)c2)[C@@H]1OC`, the values for the Potency in [1], in [4] and in [5] were 20 µM (active), 4.73 µM (active) and 4.73 µM (active), respectively. The Potency result in [7] was “inactive”.

With `CCOC(=O)N1CCC(Nc2ccc(Cl)cc2N)CC1`, the max response in [6] is -17.4%. The Potency in assay [7] is 7.76 µM (active); in assay [3], 8.71 µM (active); in assay [4], 13.3 µM (active); in assay [5], 11.9 µM (active).

For `CN1CCCN(C(c2ccccc2)c2ccc(Cl)cc2)CC1` (stereo not given), the Potency entry in assay [1] was “inactive”. Besides, the Potency in assay [6] is 25.1 µM (active); in [7], 0.0776 µM (active); in assay [5], 16.8 µM (active).

On to `C[C@H](N)C(=O)N[C@@H](C)C(=O)NC1[C@H]2CN(c3nc4c(cc3F)c(=O)c(C(=O)O)cn4-c3ccc(F)cc3F)C[C@@H]12` (stereo not given in full), for which the max response in assay [6] was -5.88%. The Potency result in assay [2], in assay [7], in assay [14] and in assay [3] was “inactive” each time. The Potency in assay [4] was 7.5 µM (active); in assay [5], 6.68 µM (active).

On to `C[C@H]1C[C@H](O)c2ccsc2S1(=O)=O`, for which the Potency entry in assay [1], in assay [2], in assay [7], in assay [3] and in assay [5] was “inactive” throughout.

For `O=C(O)Cn1cnnn1`, the Potency result in assay [1], in assay [7], in assay [3], in assay [4] and in assay [5] was “inactive” throughout.

Regarding `CC(C)C(=O)Nc1cccc(C2CN3CCSC3=N2)c1` (stereo not given), the Potency result in [12] and in [2] was “inactive” throughout.

For `Cc1ccc(C(=O)Oc2ccc(C(O)CNC(C)(C)C)cc2OC(=O)c2ccc(C)cc2)cc1` (stereo not given), the Potency entry in [12] was “inactive”.

Take `CC[N+]1(CC)CCC(=C(c2ccccc2)c2ccccc2)C1C` (stereo not given): the Potency result in [12] and in [2] was “inactive” in each case.

For `O=C1CC(c2ccc(Cl)cc2)CC(=O)N1`, the Potency result in assay [1], in assay [2], in [7], in assay [3], in [4] and in assay [5] was “inactive” in each case. Besides, in [6], the max response is 1.98%.

On to `CCC(=O)O[C@H]1[C@H](O[C@@H]2[C@@H](C)[C@H](O[C@H]3C[C@@](C)(OC)[C@@H](O)[C@H](C)O3)[C@@H](C)C(=O)O[C@H](CC)[C@@](C)(O)[C@H](O)[C@@H](C)C(=O)[C@H](C)C[C@@]2(C)O)O[C@H](C)C[C@@H]1N(C)C`, for which the Potency in assay [1] is 20 µM (active); in assay [14] it was 18.2 µM (active); in assay [8] it was 12.5 µM (active); in [11], 17.5 µM (active). For the same compound, the max response in assay [6] was 17.4%. Further, the Potency result in [2], in [7], in assay [3], in assay [4], in assay [5] and in assay [9] was “inactive” in each case. Further, the Potency entry in assay [10] is “inactive”.

For the origin of these results see PubChem BioAssay (NCATS).
